# Measured values published in PubChem BioAssay (NCATS).
# Records with an inconclusive call do not appear. Calls of active or inactive are those of the source. Calls come from the whole dose curve; as a rule, active = well fitted curve in the direction sought with a large enough effect; inconclusive = small, poorly fitted or top-dose-only effect, or another doubt; inactive = no such curve, though single readings can be large; an effect the other way counts as inactive or inconclusive.
# Experiments:
# [1] = qHTS of pediatric cancer cell lines to identify multiple opportunities for drug repurposing: Confirmatory screen for Saos-2 cells (AID 1347127); note: nearly all actives have a fitted effect of over 60% in size; note: potency is the fitted concentration of half-maximal effect
# How it was run: (§1)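 Viability after 48 h compound treatment at 37C, 500-1,000 cells/well, read as ATP luminescence with CellTiter-Glo. Primary screens used 11-point (MIPE, 0.78 nM-46 µM) or 8-point (NPC, 0.59 nM-46 µM) final concentrations; follow-up screens used 11-point dilutions.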
# [2] = qHTS of pediatric cancer cell lines to identify multiple opportunities for drug repurposing: Confirmatory screen for MG 63 (6-TG R) cells (AID 1347119); note: nearly all actives have a fitted effect of over 55% in size; note: potency is the fitted concentration of half-maximal effect
# How it was run: as §1
# [3] = qHTS of pediatric cancer cell lines to identify multiple opportunities for drug repurposing: Confirmatory screen for U-2 OS cells (AID 1347122); note: nearly all actives have a fitted effect of over 65% in size; note: potency is the fitted concentration of half-maximal effect
# How it was run: as §1
# [4] = qHTS of pediatric cancer cell lines to identify multiple opportunities for drug repurposing: Confirmatory screen for Rh41 cells (AID 1347123);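 note: 48 h compound exposure; nearly all actives have a fitted effect of over 60% in size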; note: potency is the fitted concentration of half-maximal effect
# How it was run: as §1
# [5] = qHTS of pediatric cancer cell lines to identify multiple opportunities for drug repurposing: Confirmatory screen for RD cells (AID 1347124);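 note: cells exposed to compound for 48 h before viability readout; nearly all actives have a fitted effect of over 65% in size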; note: potency is the fitted concentration of half-maximal effect
# How it was run: as §1
# [6] = qHTS of pediatric cancer cell lines to identify multiple opportunities for drug repurposing: Confirmatory screen for Rh30 cells (AID 1347126); note: nearly all actives have a fitted effect of over 55% in size; note: potency is the fitted concentration of half-maximal effect
# How it was run: as §1
# [7] = qHTS of pediatric cancer cell lines to identify multiple opportunities for drug repurposing: Confirmatory screen for OHS-50 cells (AID 1347128);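 note: compound exposure lasted 48 h at 37 degrees C; nearly all actives have a fitted effect of over 55% in size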; note: potency is the fitted concentration of half-maximal effect
# How it was run: as §1
# [8] = qHTS of pediatric cancer cell lines to identify multiple opportunities for drug repurposing: Confirmatory screen for SK-N-SH cells (AID 1347129);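 note: cells exposed to compound for 48 h before viability read; nearly all actives have a fitted effect of over 60% in size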; note: potency is the fitted concentration of half-maximal effect
# How it was run: as §1
# [9] = qHTS of pediatric cancer cell lines to identify multiple opportunities for drug repurposing: Confirmatory screen for control Hh wild type fibroblast cells (AID 1347121); note: nearly all actives have a fitted effect of over 70% in size
# How it was run: as §1
# [10] = qHTS of pediatric cancer cell lines to identify multiple opportunities for drug repurposing: Confirmatory screen for Rh18 cells (AID 1347125); note: nearly all actives have a fitted effect of over 55% in size; note: potency is the fitted concentration of half-maximal effect
# How it was run: as §1
smiles,measurement,setting,value
COC(=O)[C@H](c1ccccc1Cl)N1CCc2sccc2C1,Potency,[1],inactive
CC1=C(CC(=O)O)c2cc(F)ccc2C1=Cc1ccc(S(C)=O)cc1 (configuration not stated),Potency,[1],inactive
CSc1cccc(Nc2ncc3cc(-c4c(Cl)cccc4Cl)c(=O)n(C)c3n2)c1,Potency,[2],1.85 µM (active)
same,Potency,[3],3.29 µM (active)
same,Potency,[4],0.465 µM (active)
same,Potency,[5],0.369 µM (active)
same,Potency,[6],6.57 µM (active)
same,Potency,[7],4.65 µM (active)
same,Potency,[8],2.64 µM (active)
C[C@@]1(c2cc(-c3cncnc3)c(F)cc2F)CCSC(N)=N1,Potency,[2],9.27 µM (active)
same,Potency,[9],inactive
same,Potency,[4],7.37 µM (active)
same,Potency,[6],inactive
COc1cc([C@@H]2c3cc4c(cc3[C@@H](O[C@@H]3O[C@@H]5CO[C@@H](C)O[C@@H]5[C@H](O)[C@@H]3O)[C@H]3COC(=O)[C@H]23)OCO4)cc(OC)c1O,Potency,[2],5.85 µM (active)
same,Potency,[9],inactive
same,Potency,[4],4.14 µM (active)
same,Potency,[5],inactive
same,Potency,[6],4.65 µM (active)
same,Potency,[1],5.22 µM (active)
same,Potency,[7],8.27 µM (active)
CCNC(=O)c1noc(-c2cc(C(C)C)c(O)cc2O)c1-c1ccc(CN2CCOCC2)cc1,Potency,[2],0.147 µM (active)
same,Potency,[3],0.117 µM (active)
same,Potency,[4],0.0465 µM (active)
same,Potency,[5],0.0737 µM (active)
same,Potency,[6],0.0737 µM (active)
same,Potency,[7],0.147 µM (active)
same,Potency,[8],0.132 µM (active)
CCCC1OC2C[C@@H]3[C@H]4CCC5=CC(=O)C=C[C@]5(C)[C@H]4C(O)C[C@]3(C)[C@]2(C(=O)CO)O1 (some centres not stated),Potency,[2],inactive
same,Potency,[9],inactive
same,Potency,[7],inactive
same,Potency,[8],inactive
Cc1ccc(S(=O)(=O)Nc2nc3ccccc3nc2Nc2ccc3nsnc3c2)cc1,Potency,[2],16.2 µM (active)
same,Potency,[9],inactive
same,Potency,[8],inactive
CC(C)CN(C[C@@H](O)[C@H](Cc1ccccc1)NC(=O)O[C@H]1CO[C@H]2OCC[C@H]21)S(=O)(=O)c1ccc(N)cc1,Potency,[2],inactive
same,Potency,[9],inactive
same,Potency,[3],inactive
same,Potency,[6],inactive
same,Potency,[1],inactive
same,Potency,[7],inactive
Cc1ccc(C(=O)N(CCCN)[C@@H](c2oc3cc(Cl)ccc3c(=O)c2Cc2ccccc2)C(C)C)cc1,Potency,[2],0.0233 µM (active)
same,Potency,[3],0.0369 µM (active)
same,Potency,[4],0.0093 µM (active)
same,Potency,[5],0.0165 µM (active)
same,Potency,[10],26.1 µM (active)
same,Potency,[6],23.3 µM (active)
same,Potency,[7],0.0093 µM (active)
O=C1Nc2ccc(I)cc2C1=Cc1cc(Br)c(O)c(Br)c1,Potency,[2],inactive
same,Potency,[4],inactive
same,Potency,[5],inactive
same,Potency,[6],1.17 µM (active)
same,Potency,[8],inactive
CNC(=O)[C@H](CC1=CN=C2C=CCC=C12)NC(=O)[C@@H](CC(=O)NO)CC(C)C,Potency,[2],1.47 µM (active)
same,Potency,[3],4.14 µM (active)
same,Potency,[4],2.93 µM (active)
same,Potency,[6],1.47 µM (active)
same,Potency,[8],inactive
C=CC(=O)Nc1cccc(Sc2nc(Nc3ccc(N4CCN(C)CC4)cc3)ncc2Cl)c1,Potency,[2],18.5 µM (active)
same,Potency,[3],16.5 µM (active)
same,Potency,[4],10.4 µM (active)
same,Potency,[5],5.85 µM (active)
same,Potency,[6],9.27 µM (active)
same,Potency,[7],14.7 µM (active)
same,Potency,[8],9.35 µM (active)
CCC(C)SSc1ncc[nH]1 (configuration not stated),Potency,[2],20.8 µM (active)
same,Potency,[9],inactive
same,Potency,[4],9.27 µM (active)
same,Potency,[8],16.6 µM (active)
COc1cc(CNC(=O)CCCCC=CC(C)C)ccc1O,Potency,[2],inactive
same,Potency,[9],inactive
same,Potency,[5],inactive
same,Potency,[6],inactive
same,Potency,[7],inactive
O=C(CC12CC3CC(CC(C3)C1)C2)Nc1cccc2nc(NCCNCCO)ccc12,Potency,[2],inactive
same,Potency,[9],inactive
same,Potency,[4],13.1 µM (active)
same,Potency,[8],inactive
CC(C)C[C@@H](C(=O)N[C@H](C(=O)OC1CCCC1)c1ccccc1)[C@H](O)C(=O)NO,Potency,[2],20.8 µM (active)
same,Potency,[9],inactive
same,Potency,[4],11.7 µM (active)
same,Potency,[10],inactive
same,Potency,[1],5.85 µM (active)
COc1cc2ncnc(Nc3cc(Br)c(O)c(Br)c3)c2cc1OC,Potency,[2],inactive
same,Potency,[9],inactive
same,Potency,[5],inactive
same,Potency,[7],inactive
CCCCn1c(=O)n(Cc2ccccc2F)c(=O)c2[nH]c(Cc3ccc(NC(C)=O)cc3)nc21,Potency,[2],inactive
same,Potency,[9],inactive
same,Potency,[7],inactive
same,Potency,[8],inactive
Nc1ccn([C@@H]2O[C@H](CO)[C@@H](O)[C@H]2O)c(=O)n1,Potency,[2],inactive
same,Potency,[9],inactive
same,Potency,[3],inactive
same,Potency,[10],inactive
CC(C)n1c(C=C[C@H](O)C[C@H](O)CC(=O)O)c(-c2ccc(F)cc2)c2ccccc21,Potency,[2],3.29 µM (active)
same,Potency,[3],3.69 µM (active)
same,Potency,[4],20.8 µM (active)
same,Potency,[5],10.4 µM (active)
same,Potency,[1],1.04 µM (active)
same,Potency,[7],10.4 µM (active)
same,Potency,[8],4.18 µM (active)
CCC(c1ccc(O)cc1)C(CC)c1ccc(O)cc1 (configuration not stated),Potency,[2],8.27 µM (active)
same,Potency,[9],inactive
same,Potency,[3],inactive
same,Potency,[5],10.4 µM (active)
same,Potency,[8],inactive
CC1(C)OC2CC3C4CC(F)C5=CC(=O)C=CC5(C)C4C(O)CC3(C)[C@]2(C(=O)CO)O1 (some centres not stated),Potency,[2],inactive
same,Potency,[9],inactive
same,Potency,[3],inactive
same,Potency,[5],inactive
same,Potency,[6],inactive
same,Potency,[7],inactive
same,Potency,[8],inactive
COc1ccc2c(c1)c(C1=C(c3c[nH]c4ccccc34)C(=O)NC1=O)cn2CCCN(C)C,Potency,[2],inactive
same,Potency,[9],inactive
same,Potency,[4],20.8 µM (active)
same,Potency,[6],2.33 µM (active)
same,Potency,[1],inactive
same,Potency,[7],23.3 µM (active)
same,Potency,[8],16.6 µM (active)
CN(C)CCN(C)C(=O)c1ccc(NC(=O)Nc2ccc(-c3nc(N4CCOCC4)c4ccn(CC(F)(F)F)c4n3)cc2)cc1,Potency,[2],0.329 µM (active)
same,Potency,[3],3.69 µM (active)
same,Potency,[4],0.208 µM (active)
same,Potency,[5],0.928 µM (active)
same,Potency,[6],0.369 µM (active)
same,Potency,[8],4.69 µM (active)
C[C@@H]1O[C@@H](O[C@H]2CC[C@@]3(C)[C@H](CC[C@@H]4[C@H]3C[C@@H](O)[C@]3(C)[C@@H](C5=CC(=O)OC5)CC[C@]43O)C2)C[C@H](O)[C@@H]1O[C@H]1C[C@H](O)[C@H](O[C@H]2C[C@H](O)[C@@H](O)[C@@H](C)O2)[C@H](C)O1 (stereo in doubt),Potency,[2],0.0759 µM (active)
same,Potency,[4],0.107 µM (active)
same,Potency,[6],0.339 µM (active)
same,Potency,[1],1.91 µM (active)
same,Potency,[7],inactive
same,Potency,[8],0.215 µM (active)
CN1N=C(N)c2cn([C@@H]3O[C@H](COP(=O)(O)O)[C@@H](O)[C@@H]3O)c3ncnc1c23,Potency,[2],0.827 µM (active)
same,Potency,[4],1.17 µM (active)
same,Potency,[10],0.329 µM (active)
same,Potency,[7],1.17 µM (active)
same,Potency,[8],1.05 µM (active)
OCCn1cc(-c2ccc3c(c2)CCC3=NO)c(-c2ccncc2)n1,Potency,[2],inactive
same,Potency,[9],inactive
same,Potency,[5],8.51 µM (active)
same,Potency,[7],inactive
same,Potency,[8],inactive
Nc1ccc(-c2ccc3ncc4ccc(=O)n(-c5cccc(C(F)(F)F)c5)c4c3c2)cn1,Potency,[2],0.0208 µM (active)
same,Potency,[3],0.185 µM (active)
same,Potency,[4],0.0369 µM (active)
same,Potency,[5],0.233 µM (active)
same,Potency,[6],0.329 µM (active)
same,Potency,[1],0.329 µM (active)
same,Potency,[7],0.261 µM (active)
same,Potency,[8],0.296 µM (active)
COC(=O)Nc1ccc(-c2nc(N3CCOCC3)c3cnn(C4CCN(C(=O)OC)CC4)c3n2)cc1,Potency,[2],1.31 µM (active)
CCOC(=O)[C@H](CCc1ccccc1)N[C@@H](C)C(=O)N1CCCC1C(=O)O (some centres not stated),Potency,[1],11.7 µM (active)
